Many of the other results were omitted from the sample, so hits are more common in it than they were.
GRP78 ERSR act: inducers of ER stress response in human glioma cells; U87-MG GRP78 promoter luciferase reporter, 16 h; actives 0.02% (n = 420,000); Potency, µM, without a hit: at the top dose activation, hits mostly activators; AID 602332; note: series mostly up to about 76 µM; % of control where 0% means no effect; nearly all actives have a fitted effect of over 35% in size
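Stably transfected U87-MG glioma cells carrying a GRP78-based luciferase sensor; 16 h compound incubation. Luminescence end-point read 10 min after Bright-Glo addition at room temperature.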
ALOX12 inh: blocks human arachidonate 12S-lipoxygenase; purified 12hLO, xylenol orange hydroperoxide absorbance; P18054; actives 1.1% (n = 580,000); Potency, µM (doses to about 108 µM), for the others: at the highest dose activity change, negative = inhibition, hits mostly inhibitors; note: % is set by controls: 0 for no effect and ±100 for the full control effect
Target sequence (P18054 whole entry, looked up): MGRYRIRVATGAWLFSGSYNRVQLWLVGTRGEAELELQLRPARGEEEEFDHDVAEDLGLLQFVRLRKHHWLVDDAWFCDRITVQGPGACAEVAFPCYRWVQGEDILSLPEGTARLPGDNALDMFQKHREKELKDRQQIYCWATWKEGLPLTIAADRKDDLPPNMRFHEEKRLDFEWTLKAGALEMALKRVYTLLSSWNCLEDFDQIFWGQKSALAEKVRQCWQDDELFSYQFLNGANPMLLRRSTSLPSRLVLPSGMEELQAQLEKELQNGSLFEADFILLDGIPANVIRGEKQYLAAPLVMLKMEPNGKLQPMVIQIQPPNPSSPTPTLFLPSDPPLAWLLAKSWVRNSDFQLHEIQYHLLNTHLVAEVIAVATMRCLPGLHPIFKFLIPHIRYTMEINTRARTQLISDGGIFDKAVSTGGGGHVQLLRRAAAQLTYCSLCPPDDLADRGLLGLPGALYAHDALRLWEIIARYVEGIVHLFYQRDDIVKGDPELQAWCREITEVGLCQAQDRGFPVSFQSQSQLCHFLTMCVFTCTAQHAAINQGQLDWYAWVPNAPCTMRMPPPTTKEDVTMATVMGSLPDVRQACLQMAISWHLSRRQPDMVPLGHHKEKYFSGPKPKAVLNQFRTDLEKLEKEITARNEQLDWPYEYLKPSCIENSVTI
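Purified human 12hLO (150 nM final) in 25 mM Hepes, 0.01% Triton X-100, pH 7.0 was preincubated 15 min at room temperature with compound. Then 40 uM arachidonic acid was added, 30 min. Hydroperoxide was read by Fe-XO absorbance ratio 573/405 nm.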
G9a inh: G9a (human) methyltransferase inhibition; G9a H3K9 monomethylation, AlphaScreen, 2 h; Potency, µM (highest dose often 102 µM), for the others: at the highest dose activity, negative = inhibition, most hits filed as inhibitors; actives 8.8% (n = 350,000); AID 504332; note: % is set by controls: 0 for no effect and ±100 for the full control effect; nearly all actives have a fitted effect of over 75% in size
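Enzyme 20 nM + cpd, 15 min RT; add b-H3K9 pep 500 nM / SAM 20 uM; 2 h RT; anti-H3K9me1 Ab 0.5 ug/mL + SA donor / anti-rabbit acceptor beads 20 ug/mL each, 10 min; AlphaScreen read.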
VDR inh: inhibitors of human vitamin D receptor | P11473 | VDR-SRC2-3 peptide fluorescence polarization, 2 h | Potency, µM, for inactives: max response, negative = inhibition, usual class: inhibitors | actives 0.93% (n = 400,000) | AID 504847; note: % is set by controls: 0 for no effect and ±100 for the full control effect
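Inhibition of the VDR/SRC2-3 peptide interaction is quantified by fluorescence polarization. Compounds (23 nl, pintool) incubate with the reagents for 2 hours at ambient room temperature.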
Sfp inh: inhibitors of Bacillus subtilis Sfp phosphopantetheinyl transferase; AID 1490; Potency, µM, for inactives: largest response in the series, negative = inhibition, actives largely listed as inhibitors; Q9F4F7; Biochemical Sfp PPTase activity, qHTS; actives 3.5% (n = 310,000);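 note: the enzyme is Sfp with the accession as filed and its product quenches rhodamine fluorescence; 0% = enzyme reaction without inhibitor and -100% = no enzyme wells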
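Sfp 15 nM + cpd, 15 min RT; start w/ rhodamine-CoA 5 uM, BHQ-2-YbbR 12.5 uM (final); 50 mM Hepes pH 7.6, 10 mM MgCl2, 0.01% NP-40, 0.01% BSA; read 525/598 nm at 0 and 30 min.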
* = called active by the depositor; u = inconclusive; x = no result shown; [ ] = another dose, or the depositor's remark. Calls come from the whole dose curve; as a rule, active = well fitted curve in the direction sought with a large enough effect; inconclusive = small, poorly fitted or top-dose-only effect, or another doubt; inactive = no such curve, though single readings can be large; an effect the other way counts as inactive or inconclusive. Potency is the fitted concentration of half-maximal effect.

SMILES	GRP78 ERSR act	ALOX12 inh	G9a inh	VDR inh	Sfp inh
CCOC(=O)c1sc(NC(=O)c2ccccc2C(=O)O)c(C(=O)OCC)c1C	3%	-12%	-30%	-4%	18%
O=C1CCN(Cc2ccc(F)cc2F)CCCC(c2nc(-c3cccnc3)no2)CCN1 (configuration not stated)	x	3%	x	x	x
Cc1nc(C)c(N)c(=O)[nH]1	2%	-14%	50µM*	6%	5%
CCN(CC)c1ccc(NS(=O)(=O)c2cc(-c3onc(C)c3C)ccc2OC)c(C)c1	-3%	u	8.9µM*	15%	x
CC(=O)NC(=S)Nc1ccccc1N1CCCCC1	-6%	-4%	50µM*	-12%	-18%
NC(=O)c1c(NC(=O)c2cc(-c3ccc(F)cc3)on2)sc2c1CCCC2	-5%	4%	1.8µM*	56µM*	x
CC(=O)c1cccc(OCC(O)CNCCOc2ccc(C)cc2)c1 (configuration not stated)	-5%	u	40µM*	-18%	-18%
O=C1/C(=C/c2ccccn2)SC(=S)N1CCc1ccccc1	8%	155%	u	-4%	28%
CCCC(C(=O)Nc1nc2ccc(OC)cc2s1)c1ccccc1 (configuration not stated)	x	-13%	x	x	x
CC(Oc1ccc(F)cc1)C(=O)Nc1ccc(N2CCN(C)CC2)nc1 (configuration not stated)	x	4%	x	x	x
COc1cc(CN2CCCCCC2)c([N+](=O)[O-])cc1OC	0%	u	x	-10%	63µM*
CCc1ccc(C(=O)Nc2cccc(-c3nnc4n3CCCC4)c2)cc1	x	35%	x	x	x
Cc1nc2ccccc2c2oc(C(=O)N3CCC(N4CCCCC4)CC3)cc12	-2%	x	71µM*	-17%	13%
Cc1c(C)c2ccc(OCC(=O)NCc3cccnc3)cc2oc1=O	x	-4%	x	x	x
CN1CCN(Cc2coc3c(Cl)cc(Cl)cc3c2=O)CC1	-5%	u	25µM*	-16%	50µM*
CN(C)/C=C/C(=O)c1cnc(-c2ccccc2Cl)s1	4%	8.9µM*	-28%	4%	20%
c1cncc(-c2nccc(NCc3cccs3)n2)c1	-1%	20µM*	-11%[0.501 µM]	u	-18%
COC(=O)[C@H](CC(C)C)N(Cc1cn(CC2CCCCC2)nn1)S(=O)(=O)c1ccc(F)cc1Br	x	10µM*	x	x	x
O=C(COc1ccccc1)Nc1nc(-c2ccncc2)cs1	0%	66%	8.9µM*	-9%	50µM*
COc1cc(C(=O)Nc2ccc3oc(C)nc3c2)cc(OC)c1OC	x	-2%	x	x	x
O=C(c1ccc(Br)o1)N1CCN(c2ccc(F)cc2)CC1	-3%	0%	-8%[59 µM]	17%	5%
Cc1cc(C(=O)CSc2ccccc2Br)c(C)[nH]1	x	-75%	x	x	x
CCOC(=O)C1=C(O)/C(=C/c2ccccn2)SC1=Nc1ccc(Cl)cc1	0%	6%	-6%	-18%	32µM*
CCn1c(C)cc(/C=C2/SC(=S)N(CC(=O)O)C2=O)c1C	-9%	u	50µM*	-3%	-6%
Cc1cc(C)nc(/N=C2/NC(=O)CS2)n1	-3%	u	20µM*	u	32µM*
SMILES	GRP78 ERSR act	ALOX12 inh	G9a inh	VDR inh	Sfp inh
Cc1ccc(Cl)cc1N1CCN(C(=O)CNC(=O)NCc2ccc(F)cc2)CC1	x	-21%	x	x	x
COc1cc(CN2CCN(c3ccccc3F)CC2)c([N+](=O)[O-])cc1OC	-1%	-18%	10µM*	-16%	-58%
N#C/C(=C/c1ccc(OCc2ccc(C(=O)O)cc2)cc1)C(=O)Nc1ccccc1	-2%	x	50µM*	u	-3%
Cc1ccc(CNC(=O)Nc2ccc(OC(F)(F)F)cc2)n1C	1%	u	50µM*	-7%	6%
CCOP(=O)(OCC)c1nc(-c2ccc([N+](=O)[O-])cc2)oc1NCc1ccccc1	x	-41%	x	x	x
Cc1cccc(NC(=O)CN2C(=S)NC(C)(C)CC2C)c1 (configuration not stated)	-3%	u	20µM*	-22%	-11%
CC(/C=C/c1cccs1)=C\C(=O)O	-7%	0%	-6%[59 µM]	-19%	-17%
COc1ccccc1C(=O)O/N=C(\N)c1ccccn1	-13%	196%	x	-3%	-17%
CCCC(=O)N1N=C(c2ccc3c(c2)OCO3)CC1c1ccc2nccnc2c1 (configuration not stated)	x	-3%	x	x	x
COc1cc(NC(=O)C2c3ccccc3Oc3ccccc32)c(OC)cc1Cl	x	-7%	x	x	x
CC1(c2ccccc2)N(Cc2ccc(O)cc2)C(=O)OC12CCN(Cc1c[nH]c3ccccc13)CC2 (configuration not stated)	x	45µM*	x	x	x
C1=C(c2cc(-c3cccc4cn[nH]c34)cn3cncc23)CCOC1	x	-29%[176 µM]	x	x	x
CCn1nccc1C(=O)N1C[C@@H]2CCCN3CCC[C@@H]([C@H]23)[C@H]1CCCC(=O)Nc1ccccc1	x	17%	x	x	x
COc1ccc(N2CCN(c3ccc(N4C(=O)CC(C)C4=O)cc3[N+](=O)[O-])CC2)cc1 (configuration not stated)	-3%	1%	40µM*	-20%	17%
CC(=O)c1ccc(NC(=O)CSc2ccc(-c3cccs3)nn2)cc1	-3%	u	2.8µM*	10%	x
CC1=NN(c2ccccc2)C(=O)C1C(=O)c1cc([N+](=O)[O-])cc([N+](=O)[O-])c1 (configuration not stated)	0%	u	11µM*	4%	14%
Cc1ccc(CN2C(=O)CS(=O)c3ccc(C(=O)NCc4ccccc4)cc32)cc1 (configuration not stated)	x	-15%	x	x	x
COc1ccc(NC(=O)COc2ccc(/C=C/c3cc[n+](C)cc3)cc2OC)cc1	-3%	u	-5%	4%	-3%
Clc1ccc(N2CCN(c3ncnc4c3oc3ccccc34)CC2)cc1	-3%	-1%	-2%	-7%	11%
CC(C)C(=O)N(c1ccc2oc(=O)sc2c1)S(=O)(=O)c1cccs1	0%	u	35µM*	45µM*	u
O=C(CCS(=O)(=O)Cc1ccccc1)N1CCc2ccccc2C1	1%	4%	20%[59 µM]	-5%	7%
CCN(Cc1ccccc1)C(=O)C1CCN(S(=O)(=O)c2ccc3c(c2)OCCO3)CC1	8%	2%	18%	-4%	4%
C=CCNC(=S)N/N=C(/C)c1ccncc1	x	-13%	x	x	x
O=C(CCl)NCCNC(=O)c1cc(OCC(F)(F)F)ccc1OCC(F)(F)F	0%	-17%	-39%	9%	20%
N#Cc1ccccc1OCC(=O)OCC(=O)c1ccc2c(c1)NC(=O)CO2	-5%	u	50µM*	10%	7%
O=C(Nc1ccc(I)cc1C(F)(F)F)c1ccc2ccccc2c1	x	1%	x	x	x
CCN(CC(=O)Nc1ccccc1C(F)(F)F)C(=O)/C=C/c1ccc(Cl)c([N+](=O)[O-])c1	-2%	u	18µM*	-5%	x
